PI5P4Ka inh – qHTS for Inhibitors of phosphatidylinositol 5-phosphate 4-kinase (PI5P4K); 1.2% of 330,000 active; PI5P4Kalpha enzyme, ADP-Glo luminescence, 60 min; hits give low values; Phosphatidylinositol 5-phosphate 4-kinase type-2 alpha (Homo sapiens), P48426; max response, %; active = max response of -50% or lower; inconclusive = between -30% and -50%; inactive = -30% or higher; also: value at the top dose of about 77 µM; % is scaled to controls: 0 for no effect and ±100 for the full control effect
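ADP-Glo luminescence end-point after a 60 min room-temperature kinase reaction. PI5P4Kalpha and substrate in HEPES pH 7.4 buffer with EGTA, 0.1% CHAPS and 5% DMSO; ATP at 5 microM final.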
JMJD2A Tudor – qHTS Assay for Inhibitors of JMJD2A-Tudor Domain. AlphaScreen JMJD2A-Tudor / H3K4me3 peptide binding. 4.4% of 390,000 active. Lysine-specific demethylase 4A (Homo sapiens), O75164. AID 504339, 2011. Potency, µM (titrated, usually from 114 µM), inactives show top-dose activity change, negative = inhibition, usual class: inhibitors; also: potency is read from the fitted curve at half-maximal effect; % is scaled to controls: 0 for no effect and ±100 for the full control effect; nearly all actives have a fitted effect of over 50% in size
PLK1 PBD block – qHTS for Inhibitors of PLK1-PDB (polo-like kinase 1 - polo-box domain): Primary Screen | Serine/threonine-protein kinase PLK1 (Homo sapiens), P53350 | Plk1 PBD binding of FITC phosphopeptide, fluorescence polarization | Potency, µM, for inactives: max response, negative = inhibition, actives largely listed as inhibitors | 2.8% of 360,000 active | AID 720504, 2013; also: potency is read from the fitted curve at half-maximal effect; series mostly up to about 57 µM; % is scaled to controls: 0 for no effect and ±100 for the full control effect; nearly all actives have a fitted effect of over 65% in size
BAZ2B block – qHTS Assay for Inhibitors of BAZ2B; Bromodomain adjacent to zinc finger domain protein 2B (Homo sapiens), Q9UIF8; AlphaScreen BAZ2B-H3K14Ac peptide displacement; Potency, µM (titrated, usually from 114 µM), for the others: at the top dose activity change, negative = inhibition, hits mostly inhibitors; 4.4% of 360,000 active; also: potency is read from the fitted curve at half-maximal effect; % is scaled to controls: 0 for no effect and ±100 for the full control effect; nearly all actives have a fitted effect of over 60% in size
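AlphaScreen displacement: compounds (up to 110uM) incubated 30 min at room temperature with a preformed 50 nM BAZ2B/50 nM biotinylated H3K14Ac peptide complex in PBS pH 7.4 with Tween-20. Donor and acceptor beads at 10 ug/mL final added, 20 min light-protected before reading.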
G9a block – qHTS Assay for Inhibitors of Histone Lysine Methyltransferase G9a. Histone-lysine N-methyltransferase EHMT2 (Homo sapiens), Q96KQ7. 8.8% of 350,000 active. Potency, µM (series often up to 102 µM), for inactives: at the highest dose activity, negative = inhibition, actives largely listed as inhibitors. G9a H3K9 monomethylation, AlphaScreen, 2 h; also: potency is read from the fitted curve at half-maximal effect; % is scaled to controls: 0 for no effect and ±100 for the full control effect; nearly all actives have a fitted effect of over 75% in size
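Methyltransferase reactions run at room temperature for 2 h (20 nM enzyme, 500 nM biotin-H3K9 peptide, 20 uM SAM) after a 15 min compound preincubation; product detected by AlphaScreen beads and anti-H3K9me1 antibody.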
HP1b binding inh – HTS for Inhibitors of HP1-beta Chromodomain Interactions with Methylated Histone Tails; Potency, µM (titrated, usually from 114 µM), for inactives: top-dose activity change, negative = inhibition, actives largely listed as inhibitors; AID 540317, 2011; AlphaScreen HP1-beta / biotin-H3K9me3 peptide binding; 0.56% of 390,000 active; also: potency is read from the fitted curve at half-maximal effect; nearly all actives have a fitted effect of over 70% in size
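Compound inhibition of the preformed complex between 50 nM HP1-beta and 50 nM biotinylated H3K9me3 peptide was read by AlphaScreen. Buffer was PBS pH 7.4 with 0.01% Tween-20. Incubations ran 30 min at room temperature, with 10 ug/mL donor/acceptor beads.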
* = called active by the depositor; ? = inconclusive; . = no result shown; ! = not confirmed by another sample; [ ] = remark or other dose. Hits are enriched below; roughly 12% of the tested compounds scored in any of these assays. Unless noted, calls follow the shape of the dose curve; as a rule, active = well fitted curve in the direction sought with a large enough effect; inconclusive = small, poorly fitted or top-dose-only effect, or another doubt; inactive = no such curve, though single readings can be large; an effect the other way counts as inactive or inconclusive.

SMILES	PI5P4Ka inh	JMJD2A Tudor	PLK1 PBD block	BAZ2B block	G9a block	HP1b binding inh
CN(c1ccccc1)c1nc(N)c([N+](=O)[O-])c(Nc2ccccc2F)n1	21	-28%	-3%	6%	-4%[2.33 µM]	1%
CCOC(=O)c1c(NC(=S)NCC2CCCO2)sc(C)c1C (stereo not drawn)	-11	?	12µM*	.	4.5µM*	?
N#CCCN1CCCc2cc(N=Nc3ccc(C(F)(F)F)cc3)ccc21	39	13µM*	-2%	5.6µM*	.	11µM*
Cc1ccccc1Cn1c(C)c(CNCc2ccccc2)c(C(=O)O)c1C	.	-21%	.	-16%	10%[59 µM]	1%
CCOC(=O)C1C(C(=O)OC)=C(c2ccc(F)cc2)c2ccc(OC)cc2N1S(=O)(=O)C(F)(F)F (stereo not drawn)	.	.	.	.	-2%[59 µM]	.
CCOc1ccc(CCNC(=O)c2ccc(C)c(-n3cnc4cccnc43)c2)cc1	.	4%	.	-14%	?	40%
COc1ccc(-n2c(O)c(/C=N/NS(=O)(=O)c3cccc([N+](=O)[O-])c3)c3ccccc3c2=O)cc1OC	-10	?	22%	50µM*	40µM*	3%
Cc1nc(N2CCOCC2)c2c(C(=O)N(C)Cc3ccccc3)c(C)oc2n1	.	-10%	.	13%[57.1 µM]	-22%[59 µM]	47%
CC(C)c1ccc(NC(=O)CN(C)S(=O)(=O)c2ccc3c(c2)n(C)c(=O)c(=O)n3C)cc1	.	0%	.	2%	6%[59 µM]	36%
COC(=O)c1scc(S(C)(=O)=O)c1-n1cccc1	-11	?	30µM*	-1%	-9%[59 µM]	1%
O=S(=O)(c1ccccc1)N1CCN(Cc2c(O)ccc3ccccc23)CC1	0	-13%	?	.	.	22%
CCOC(=O)C1CCN(C(=S)Nc2ccccc2)CC1	0	-2%	-18%	-10%	.	24%
O=C1NC[C@H](CCCCN2CCN(CC3CCCCC3)C(=O)C2=O)N(CCC2CCCCC2)C1=O	-1	.	-3%	.	.	.
O=C(NCCc1ccc(Cl)cc1)c1c2c(nc3ccccc13)C(=O)N(C1CCCCC1)C2	.	-8%	.	-4%	13%[59 µM]	32%
CC1=CCC2C(=O)N(c3nc4ccccc4n3C)C(=O)C2C1 (stereo not drawn)	.	56µM*	-7%	?	-5%[59 µM]	0%
COc1ccc2[nH]c(C(=O)N3CCCN(Cc4ccc(F)cc4)CC3)cc2c1	10	?	-14%	-32%	50µM*	-29%
Cn1c(CC2C(=O)Nc3ccc(Br)cc32)nc2ccccc2c1=O (stereo not drawn)	-24	-15%	-18%	-4%	50µM*	31%
CCOC(=O)c1ccc(S(=O)(=O)N2CCC(C(=O)NCC3COc4ccccc4O3)CC2)cc1 (stereo not drawn)	3	.	-17%	.	.	.
C=CCn1c(SCc2n[nH]c(=S)n2-c2ccccc2)nnc1-c1ccccc1	6	11µM*	2%	-13%	11µM*	37%
O=S(=O)(c1ccc(F)cc1)N1CCCC1	-13	-3%	-10%	-29%	5%[0.501 µM]	39%
CC(C)Oc1ccc(C(=O)O)c(C(=O)O)c1	.	79µM*	-11%	-39%	0%	4%
CCn1c(SCc2ccc(F)cc2Cl)nc(=O)c2c(C(=O)OC)cc(C3CC3)nc21	.	-27%	.	-12%	-24%[59 µM]	17%[57 µM]
O=C(OCC(=O)N1CCCC1)c1ccc(Cl)c([N+](=O)[O-])c1	0	-5%	-8%	-16%	18%	40%
COCCCNC(=S)N/N=C/c1ccc2c(c1)OCO2	3	-6%	3%	-16%	2%	42%
NNC(=O)c1cccc(Cn2cc(Br)c([N+](=O)[O-])n2)c1	3	3%	1%	-23%	40µM*	55%
SMILES	PI5P4Ka inh	JMJD2A Tudor	PLK1 PBD block	BAZ2B block	G9a block	HP1b binding inh
Cc1[nH]c2ccccc2c1/C=N/Nc1ccc([N+](=O)[O-])cc1	-7	-28%	16%	?	8.9µM*	?
CCCOc1ccc(C(=O)NNC(=S)NC(=O)c2cccs2)cc1	-11	?	30µM*	-26%	?	-12%[57 µM]
CN(C)c1ccc(-c2noc(C3CCN(S(=O)(=O)c4cccc(Cl)c4)CC3)n2)cc1	.	?	-8%	?	?	2%
Cc1[nH]c2ccccc2c1/C=N\NC(=O)CNc1ccc2c(c1)OCO2	-9	?	-2%	45µM*	10µM*	?
CC(C(=O)Nc1ccc2c(c1)OCCO2)c1ccc([N+](=O)[O-])cc1 (stereo not drawn)	2	-31%	30µM*	-4%	-5%[59 µM]	10%
CCN(CC)c1ccc(CNc2nc3ccccc3n2C(C)C)cc1	4	?	19µM*	-31%	?	3%
CN(C)S(=O)(=O)c1ccc2c(c1)/C(=C/c1cc3c([nH]1)CCCC3)C(=O)N2	-2	-30%	3%	2%	11µM*!	29%
O=C(C[n+]1cccc2ccccc21)c1ccccc1	0	1%[57.1 µM]	-9%	11%	45µM*	47%
COc1ccccc1CNC(=O)CS(=O)(=O)c1ccccc1	0	-13%	-2%	-2%	48%	20%
CCCCOc1ccc(C(=O)NNC(=S)NC(=O)CC)cc1	-19	?	-11%	9%	20µM*	39%
CC1(C)CC(=O)C=C(c2cccc(OC(=O)c3ccc(-c4ccccc4)cc3)c2)C1=O	-2	.	-11%	.	.	.
